Measured values taken from PubChem BioAssay AID2314 (National Center for Advancing Translational Sciences (NCATS), 2010).
Values joined by “and” are separate entries in the source; they are usually repeats but may differ in a detail not shown here. Identical values can stand only once. Screen size: about 300,000 compounds; about 37,000 (12%) were called active. No stated cut-off is given here; in the data, active means max response mostly above about 13% (no sharp cut-off); inactive means mostly below about 14%. The full list was thinned out, with actives kept by preference.

Test: Cycloheximide Counterscreen for Small Molecule Inhibitors of Shiga Toxin; further: read at 38.3 µM for the half of the compounds with a filed dose; 0% is about no effect
Settings: cell reporter, cycloheximide protein synthesis inhibition counterscreen; hits give high values

SMILES | max response
Cc1ccc(NC(=S)NC2CCCC2)cc1 | 26.6% (active)
CCNC(=O)N1c2ccccc2Sc2ccccc21 | -0.857% (inactive)
CC(C)c1ccc(N(C(=O)c2ccco2)C(C(=O)NC2CCCC2)c2cccnc2)cc1 (centres undefined) | -5.72% (inactive)
CSc1ccc(/C=C/C(=O)NC23CC4CC(CC(C4)C2)C3)cc1 | 49.9% (active)
CCCCC(CC)CNCc1cccn1CCN1CCOCC1 (centres undefined) | -0.53% (inactive)
O=C(NC(c1ccccc1)c1ccccc1)N1CCN(CCO)CC1 | -1.21% (inactive)
CCN(CC)S(=O)(=O)c1ccc(N2CCOCC2)c(NC(=O)C2CSC3(C)CCC(=O)N23)c1 (centres undefined) | 10.5% (inactive)
O=C(OCC(=O)c1c[nH]c2ccccc12)c1cccc(O)c1 | 72.9% (active)
CC(C)(C)C1CCc2c(sc3nc(SCC(N)=O)nc(N)c23)C1 (centres undefined) | 28.1% (active)
Cc1ccc(NC(=O)COC(=O)C2C3CC4OC(=O)C2C4C3)cc1Cl (centres undefined) | 6.04% (inactive)
CCCCn1c(=S)[nH]c2cc(S(=O)(=O)N3CCCCC3)ccc21 | -3.25% (inactive)
O=C(CNC(=O)c1cccs1)N/N=C/c1cccc(Br)c1 | -3.86% (inactive)
Cc1ccc(CC2CC(=O)N(c3cc(C)ccc3C)C2=O)cc1 (centres undefined) | -1.67% (inactive)
O=C(Nc1nnc(-c2ccccc2F)s1)c1ccccc1F | 17.9% (active)
Cc1nnc2n1N=C(c1ccccc1)CS2 | -4.21% (inactive)
c1ccc(CCc2nc(-c3ccncc3)no2)cc1 | 30.3% (active)
CC(C)c1nnc(NC(=O)COC(=O)/C=C/c2ccc([N+](=O)[O-])cc2)s1 | -2.23% (inactive)
CCCNC(=O)Nc1ccccc1C(=O)Nc1ccc(OC)cc1 | 2.17% (inactive)
Cc1ccc(C(=O)NC(=S)NCc2cccnc2)cc1 | 18.8% (inactive)
CCOC(=O)NN1C(=O)c2ccccc2NC1c1ccccc1O (centres undefined) | -0.209% (inactive)
O=[N+]([O-])c1ccccc1NCc1ccccc1Cl | 0.768% (inactive)
Cc1cc(C)cc(NC(=O)CSc2ccccc2)c1 | 18.6% (active)
CCN1C(=O)c2cccc3c(S(=O)(=O)Nc4ccccc4O)ccc1c23 | 9.32% (inactive)
O=S(=O)(NC1CC1)c1ccc2c3c(cccc13)CC2 | -1.96% (inactive)

SMILES | max response
CCCOC(=O)c1c(NC(=O)c2cnn3c2NC(c2ccccc2)CC3C(F)(F)F)sc2c1CCCC2 (centres undefined) | -8.8% (inactive)
CCCC(=O)Nc1ccc2c(c1)nc(CCNC(=O)c1ccco1)n2C | -0.909% (inactive)
NC(=O)COC(=O)/C=C/c1ccc2ccccc2n1 | 16.4% (active)
CCN1C(=S)N[C@@H](CCc2ccccc2)[C@H](C(=O)OC)[C@H]1C | -1.59% (inactive) and -1.62% (inactive)
COc1ccc2oc(=O)c(C(=O)N3CCCc4ccccc43)cc2c1 | 0.681% (inactive)
COc1cccc(NC(=O)CN(C)C(=O)Cc2ccc(Cl)cc2Cl)c1 | -1.79% (inactive)
COc1ccc(/C=C(/CC(=O)Nc2ccc(C)cc2)c2nc3ccccc3s2)cc1 | 21.2% (active)
Cc1cc(Nc2ccccc2)nc(N)n1 | 7.42% (inactive)
O=C(Nc1cccc(F)c1)c1ccc(S(=O)(=O)N2CCCC2)cc1 | -1.88% (inactive)
COc1ccc(Cc2nnc(NC(=O)Cc3cccs3)s2)cc1 | 12.7% (inactive)
CC(=O)N1c2ccc(S(=O)(=O)N3CCCC(C(=O)Nc4cccc(F)c4)C3)cc2CC1C (centres undefined) | -3.59% (inactive)
O=S(=O)(Nc1ccccn1)c1cccc(S(=O)(=O)c2ccc(Cl)cc2)c1 | 1.04% (inactive)
Cc1c2cnn(CC(=O)NCCCN3CC(C)CC(C)C3)c(=O)c2c(C)n1Cc1ccc(Cl)cc1 (centres undefined) | -5.34% (inactive)
OCCC1CN(Cc2cnc(-c3ccccc3)s2)CCN1CCc1ccccc1 (centres undefined) | -2.01% (inactive)
Nc1nnnn1CC(=O)N/N=C/c1ccc(-c2cccc(Cl)c2)o1 | 12.6% (inactive)
O=C(Nc1cc2ccccc2oc1=O)C1CCCCC1 | 34.2% (active)
Cc1cc(-c2ccc(S(=O)(=O)N3CCc4ccccc4C3)s2)on1 | -3.48% (inactive)
Cc1cccc(NC(=O)c2ccc3nsnc3c2)c1C | 10.4% (active)
NC(=O)c1ccc(Nc2ccc3nonc3c2[N+](=O)[O-])cc1 | 6% (inactive)
CN1C(=O)C(CC(=O)Nc2ccccc2)S/C1=N/c1nccs1 (centres undefined) | -0.83% (inactive)
O=C(NC(Cc1ccc(O)cc1)C(=O)O)/C(=C/c1ccccc1)NC(=O)c1ccccc1 (centres undefined) | 18.4% (inactive)
Cc1noc(C)c1COc1cccc(C(=O)Nc2cccnc2)c1 | -2.49% (inactive)
COc1ccc(N(CC(=O)Nc2cc(OC)cc(OC)c2)S(=O)(=O)c2c(C)n[nH]c2C)cc1 | -1.21% (inactive)
Cc1ccc(-c2nc3ccccc3[nH]c2=O)cc1 | 24.9% (active)

SMILES | max response
COc1cccc(N(CC(=O)NC2CCCCCC2)S(=O)(=O)c2ccccc2)c1 | 1.89% (inactive)
Cc1ccc(C)n1NC(=O)c1ccc([N+](=O)[O-])cc1 | -0.957% (inactive)
O=C(NC(=O)c1ccccc1)NC(=O)c1ccccc1 | 8.89% (inactive)
Cc1cc(C)nc(N/N=C/c2c(CO)cnc(C)c2O)n1 | -2.74% (inactive)
CC(=O)Oc1cc2c(C(=O)NCCN3CCOCC3)c(C)oc2c2ccccc12 | 23.5% (active)
CCCOc1ccccc1-c1nc(SCCC(=O)O)n[nH]1 | -3.17% (inactive)
COc1cccc(CN(C)C(=O)CC23CC4CC(CC(C4)C2)C3)c1OC | -3.61% (inactive)
O=C(CNC(=O)c1ccccc1)Oc1ccc([N+](=O)[O-])cc1 | 0.695% (inactive)
CC(=O)Nc1ccc(S(=O)(=O)Nc2cc(C)cn(Cc3ccc(C)cc3)c2=O)cc1 | 10.7% (inactive)
O=C(NCc1ccncc1)C1CCN(C(=O)c2cccc(Cl)c2)CC1 | -4.47% (inactive)
COc1ccccc1NC(=O)CCC(=O)OC(C)C(=O)c1ccccc1 (centres undefined) | -2.18% (inactive)
Cc1cc2occ(CC(=O)NNC(=O)c3ccccc3F)c2cc1C | -1.94% (inactive)
CC1CCCN(CCOCCOc2ccccc2-c2ccccc2)C1 (centres undefined) | -1.97% (inactive)
NC(=O)CCN1CCN(S(=O)(=O)/C=C/c2ccccc2)CC1 | -9.41% (inactive)
COC(=O)c1c(NC(=O)C(=O)N2CCCCC2)sc2c1CC(C)(C)OC2 | -2.72% (inactive)
COc1ccc(C(=S)Nc2ccccc2)cc1 | 37.3% (active)
Cc1ccc(NC(=S)NCCN2CCOCC2)cc1 | -2.44% (inactive)
COc1ccc(CSc2nnnn2-c2ccc(O)cc2)cc1F | -3.78% (inactive)
O=C(NCCCN1CCOCC1)c1ccccc1NS(=O)(=O)c1ccc(F)cc1 | 16.7% (active)
COC(=O)N/N=C/c1cn(CCCOc2ccc(C)cc2)c2ccccc12 | 44.1% (active)
CC(C)C[C@H](NC(=O)C1CCC(CNC(=O)[C@@H]2CCCN2C(=O)OC(C)(C)C)CC1)C(=O)O (some centres undefined) | 0.405% (inactive)
O=C(CO/N=C/c1ccc(OC(F)F)cc1)NCc1ccc(F)cc1 | -1.6% (inactive)
CCCCCC1CC(COc2ccccc2)OC1=O (centres undefined) | -2.67% (inactive)
COc1cccc(C(=O)Nc2nnc(S(=O)(=O)N(C)c3ccccc3)s2)c1 | -2.81% (inactive)

SMILES | max response
NC(=O)C1CCN(C(=O)COc2ccc3c4c(c(=O)oc3c2)CCC4)CC1 | -1.44% (inactive)
NC(=O)C1=C[C@@H](c2csc3ccccc23)C[C@@H](OCc2ccc(CO)cc2)O1 | -2.5% (inactive)
Cc1ccc(-n2ncc3c(Nc4cccc(C(=O)O)c4)ncnc32)cc1 | 45.3% (active)
CC(C)CCn1c(=O)c2c(nc3n2CCCN3Cc2ccccc2)n(C)c1=O | -1.82% (inactive)
O=C(CCn1nnnc1CN1CCOCC1)N1CCC(c2ccccc2Cl)C1 (centres undefined) | -3.06% (inactive)
O=C(NNc1ccccc1Cl)C(O)(c1cccc(C(F)(F)F)c1)c1cccc(C(F)(F)F)c1 | -4.75% (inactive)
COc1ccc(CCN(C)C(=O)C23CC4CC(CC(Cl)(C4)C2)C3)cc1OC | 6.24% (inactive)
Cc1ccc(SCC(=O)NNC(=O)c2ccc(S(C)(=O)=O)cc2)cc1 | 5.01% (inactive)
Cc1cccc(C2c3[nH]c4ccccc4c3CCN2C(=O)c2cc(-c3cccn3C)n[nH]2)n1 (centres undefined) | -3.03% (inactive)
Cc1cccc(/C(N)=N/OC(=O)c2ccccc2Cl)c1 | 37% (active)
O=C(CN1CCN(c2ncc(C(F)(F)F)cc2Cl)CC1)Nc1ccc2c(c1)OCO2 | 2.27% (inactive)
c1ccc(-c2ccc3c(c2)NC(C2Nc4cc(-c5ccccc5)ccc4O2)O3)cc1 (centres undefined) | -0.428% (inactive)
c1ccc(-c2cc3c(NCC4COc5ccccc5O4)ncnc3s2)cc1 (centres undefined) | 9.76% (inactive)
CCOC(=O)c1ccc(NC(=S)N2CCN(c3ccccn3)CC2)cc1 | -2.76% (inactive)
O=C(Nc1cccc([N+](=O)[O-])c1)Nn1cnnc1 | 3.77% (inactive)
Cc1cc(NS(=O)(=O)c2ccc(NC(=S)NC(=O)c3ccc(F)cc3Cl)cc2)no1 | -1.71% (inactive)
Nc1ncc(-c2cc3ccccc3oc2=O)s1 | 43.5% (active)
CCCC(C(=O)NCc1ccco1)N(C(=O)CNS(=O)(=O)c1ccccc1)C1CCCC1 (centres undefined) | 2.82% (inactive)
Oc1ccccc1N1CCN(c2ncnc3sc(-c4ccccc4)cc23)CC1 | 9.53% (inactive)
Cc1ccccc1N1CC(c2nc3ccccc3[nH]2)CC1=O (centres undefined) | -2.15% (inactive)
Nc1nc(Nc2ccccc2F)nc(NC2CCCCC2)c1[N+](=O)[O-] | -1.02% (inactive)
O=C(Cc1ccccc1)Nc1cccc(NC(=O)c2ccccc2)c1 | -0.775% (inactive)
